Assay [1] can be described thus: ATG_M_61_CIS: Attagene CIS-FACTORIAL HepG2 Assay for M61 Transcription Factor (Internal Marker) (AID 2282937; active = hit-call score of the fitted dose curve at least 0.9, where 1 is the maximum; inactive = score below 0.9). The following applies: HepG2 Attagene CIS-FACTORIAL M61 internal marker reporter; actives raise or lower the signal. Summed up:
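Fluorescence from labelled cDNA fragments, separated by capillary electrophoresis, quantifies reporter induction. HepG2 cells bearing transiently transfected cis-promoter MRTUs were incubated with test chemical for 24 h; DMSO defined baseline for gain/loss fitting.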

Assay [2] in a line: ATG_EGR_CIS: Attagene CIS-FACTORIAL HepG2 Assay for human Early Growth Response 1 (EGR1) (AID 2282938; active = hit-call score of the fitted dose curve at least 0.9, where 1 is the maximum; inactive = score below 0.9). The following applies: HepG2 Attagene CIS-FACTORIAL EGR reporter mRNA; actives raise or lower the signal. Summed up:
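Cell-based multiplex transcription assay: HepG2 carrying transfected cis-element reporter units, 24 h chemical treatment. Fluorescence from capillary electrophoresis of RT-PCR products gives mRNA levels; fitting is bidirectional relative to DMSO.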

Assay [3] is described as follows: ATG_GRE_CIS: Attagene CIS-FACTORIAL HepG2 Assay for human Glucocorticoid Response Elements (GRE) (AID 2282947; active = hit-call score of the fitted dose curve at least 0.9, where 1 is the maximum; inactive = score below 0.9). The following applies: HepG2 GRE cis-reporter, Attagene multiplex mRNA; actives raise or lower the signal. A digest of the protocol: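 Assay uses human hepatoma HepG2 cells transfected with cis-promoter reporter units, exposed 24 h. mRNA from reporters detected by RT-PCR plus capillary electrophoresis; DMSO serves as negative control and baseline.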

The nature of assay [4]: ATG_M_06_CIS: Attagene CIS-FACTORIAL HepG2 Assay for M06 Transcription Factor (Internal Marker) (AID 2282950; active = hit-call score of the fitted dose curve at least 0.9, where 1 is the maximum; inactive = score below 0.9). The following applies: HepG2 Attagene CIS-FACTORIAL M06 internal marker reporter; actives raise or lower the signal. Summed up: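 One of many multiplexed endpoints: HepG2 reporter mRNA after 24 h dosing, detected by RT-PCR and capillary electrophoresis fluorescence; gain or loss of signal analysed against DMSO.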

A short description of assay [5]: ATG_PPRE_CIS: Attagene CIS-FACTORIAL HepG2 Assay for human Peroxisome Proliferator-activated Response Element (PPRE) (AID 2282958; active = hit-call score of the fitted dose curve at least 0.9, where 1 is the maximum; inactive = score below 0.9). The following applies: HepG2 PPRE cis-element reporter, Attagene transcription factor profiling; actives raise or lower the signal. A digest of the protocol: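 Multiplexed reporter transcription units under cis-regulatory promoters were transfected into HepG2 cells to capture endogenous factor activity. A 24 h incubation preceded RNA isolation and fluorescent RT-PCR fragment analysis.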

A short description of assay [6]: ATG_RORE_CIS: Attagene CIS-FACTORIAL HepG2 Assay for human RAR-related Orphan Receptor Element (RORE) (AID 2282959; active = hit-call score of the fitted dose curve at least 0.9, where 1 is the maximum; inactive = score below 0.9). The following applies: HepG2 Attagene cis-factorial RORE reporter, mRNA; actives raise or lower the signal. A digest of the protocol:
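Fluorescence intensity of reporter-specific cDNA fragments, separated by capillary electrophoresis, gives the signal. Source: HepG2 liver cells transiently transfected with cis-element reporters and exposed 24 h; DMSO-normalized bidirectional fit.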

Assay [7] in a line: ATG_M_06_TRANS: Attagene TRANS-FACTORIAL HepG2 Assay for M06 Transcription Factor (Internal Marker) (AID 2282983). The following applies: HepG2 Attagene TRANS M06 internal marker reporter. A digest of the protocol: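 HepG2 cells transiently transfected with multiplexed GAL4-UAS reporter transcription units; after 24 h compound exposure, reporter mRNA measured by RT-PCR, FAM-labelled primer extension, HpaI digestion and capillary electrophoresis. Gain-of-signal fitted versus DMSO baseline; background control readout.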

Assay [8] deals with Nuclear respiratory factor 1 (Homo sapiens) (UniProt Q16656). Nature of the assay: ATG_NRF1_CIS: Attagene CIS-FACTORIAL HepG2 Assay for human Nuclear Respiratory Factor 1 (NRF1) Orphan Gene (AID 2282987; active = hit-call score of the fitted dose curve at least 0.9, where 1 is the maximum; inactive = score below 0.9). The following applies: HepG2 NRF1 cis-element reporter, Attagene multiplex; actives raise or lower the signal. Summed up: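 Transcriptional reporter readout, one component of a 52-endpoint multiplexed HepG2 panel. Exposure 24 h; mRNA detected via RT-PCR and fluorescent capillary electrophoresis; fitting in both directions against DMSO.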
Sequence of Nuclear respiratory factor 1 (Homo sapiens) (Q16656 whole entry, looked up): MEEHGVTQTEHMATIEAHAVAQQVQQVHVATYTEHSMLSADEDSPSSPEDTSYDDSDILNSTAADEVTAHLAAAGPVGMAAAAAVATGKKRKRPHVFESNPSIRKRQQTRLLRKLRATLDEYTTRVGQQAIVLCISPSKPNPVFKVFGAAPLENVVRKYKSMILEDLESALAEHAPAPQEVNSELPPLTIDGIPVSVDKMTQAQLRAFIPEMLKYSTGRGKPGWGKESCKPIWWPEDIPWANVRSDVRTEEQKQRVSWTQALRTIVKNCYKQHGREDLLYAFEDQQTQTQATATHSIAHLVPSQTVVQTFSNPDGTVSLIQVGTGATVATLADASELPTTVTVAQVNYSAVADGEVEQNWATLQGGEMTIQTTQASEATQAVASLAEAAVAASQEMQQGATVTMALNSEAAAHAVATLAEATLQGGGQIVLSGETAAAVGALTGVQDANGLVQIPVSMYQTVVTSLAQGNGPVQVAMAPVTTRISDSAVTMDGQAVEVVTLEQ

A short description of assay [9]: ATG_NFI_CIS: Attagene CIS-FACTORIAL HepG2 Assay for human Nuclear Factor I (NFI) (AID 2282989; active = hit-call score of the fitted dose curve at least 0.9, where 1 is the maximum; inactive = score below 0.9). The conditions noted are these: HepG2 cis-regulatory reporter, NFI response element transcription; actives raise or lower the signal. Summed up: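 Reporter transcription driven by endogenous transcription factors in HepG2 cells; 24 h treatment. Quantitation by labelled RT-PCR fragments on capillary electrophoresis, gain- or loss-of-signal relative to DMSO.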

The target in assay [10] is Nuclear receptor subfamily 1 group I member 2 (Homo sapiens) (UniProt O75469). In words: ATG_PXR_TRANS: Attagene TRANS-FACTORIAL HepG2 Assay for human Pregnane X Receptor (PXR) (AID 2283008). Summed up:
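Measures mRNA induction of a GAL4-UAS-driven reporter in human HepG2 cells transiently expressing PXR fused to Gal4, following 24 h treatment. DMSO served as negative control and baseline.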

In assay [11] the target is Retinoic acid receptor RXR-alpha (Homo sapiens) (UniProt P19793). In words: ATG_RXRa_TRANS: Attagene TRANS-FACTORIAL HepG2 Assay for human Retinoid X Receptor alpha (RXRa) (AID 2283012). Summed up: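 HepG2 cells transiently transfected with multiplexed GAL4-UAS reporter units and chimeric NR-GAL4 fusions, dosed 24 h. Reporter mRNA measured by RT-PCR, FAM labelling, HpaI digestion and capillary electrophoresis; gain-of-signal fitted relative to DMSO baseline.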
Sequence of Retinoic acid receptor RXR-alpha (Homo sapiens) (P19793 whole entry, looked up, the tested form may be a part): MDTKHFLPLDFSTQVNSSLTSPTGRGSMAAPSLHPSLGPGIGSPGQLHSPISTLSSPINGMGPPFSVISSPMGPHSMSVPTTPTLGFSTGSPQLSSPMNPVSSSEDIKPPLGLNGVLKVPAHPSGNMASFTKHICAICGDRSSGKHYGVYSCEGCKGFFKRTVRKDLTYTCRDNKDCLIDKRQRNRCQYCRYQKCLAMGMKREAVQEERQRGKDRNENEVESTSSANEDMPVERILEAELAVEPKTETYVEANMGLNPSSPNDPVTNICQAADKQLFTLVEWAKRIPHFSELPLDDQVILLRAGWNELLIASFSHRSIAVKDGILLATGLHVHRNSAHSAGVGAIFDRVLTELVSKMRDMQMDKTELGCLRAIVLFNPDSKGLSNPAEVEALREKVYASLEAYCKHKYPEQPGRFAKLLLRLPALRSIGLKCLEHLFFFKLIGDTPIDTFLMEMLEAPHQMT

Assay [12] has as its target human Retinoid X Receptor beta (RXRb), RXRB (gene 6257) (UniProt P28702). In words: ATG_RXRb_TRANS: Attagene TRANS-FACTORIAL HepG2 Assay for human Retinoid X Receptor beta (RXRb) (AID 2283013). Summed up:
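HepG2 cells transiently transfected with multiplexed reporter units driven by GAL4-UAS and exogenous chimeric NR-Gal4 proteins; treated 24 h. Reporter mRNA measured by RT-PCR, 6-FAM labelling and capillary electrophoresis; gain-of-signal fitted versus DMSO baseline.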

The target in assay [13] is Cellular tumor antigen p53 (Homo sapiens) (UniProt P04637). In words: TOX21_p53_BLA_p2_ratio: Tox21 HCT-116 p53 Agonism Beta-lactamase Assay, Ratio, Phase 2 (AID 2283592). Summed up:
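HCT116 cells carrying a p53-responsive beta-lactamase reporter were plated, incubated 5 h at 37C, then dosed with compounds in DMSO (217-fold dilution) for 16 h. CCF4-AM substrate was added for 2 h at room temperature; the 460/530 nm emission ratio gave gain-of-signal activity relative to DMSO.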

Assay [14] has the same target. In words: TOX21_p53_BLA_p3_ratio: Tox21 HCT-116 p53 Agonism Beta-lactamase Assay, Ratio, Phase 3 (AID 2283596). A digest of the protocol:
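HCT116 p53-bla cells (4000/well) given compound in DMSO (217-fold dilution) after 5 h, incubated 16 h at 37C. CCF4-AM substrate 2 h at room temperature; 460/530 nm emission ratio, gain fitted against DMSO.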

Assay [15] has the same target. Nature of the assay: TOX21_p53_BLA_p5_ratio: Tox21 HCT-116 p53 Agonism Beta-lactamase Assay, Ratio, Phase 5 (AID 2283599). A digest of the protocol: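 Beta-lactamase reporter ratio (blue 460 nm over green 530 nm, 405 nm excitation) after 2 h CCF4-AM loading, in HCT-116 cells exposed 16 h at 37 C to compounds pinned at 217-fold dilution. Increases relative to DMSO baseline scored.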

Assay [16] is described as follows: TOX21_p53_BLA_p5_viability: Viability Assessment in the Tox21 HCT-116 p53 Agonism Beta-lactamase Assay, Phase 5 (AID 2283600). Summed up: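 Cells were plated at 4000/well, rested 5 h at 37C, then given compounds in DMSO (217-fold dilution) for 16 h at 37C, 5% CO2. Following the CCF4-AM beta-lactamase read, CellTiter-Glo was added and luminescence was read after 30 min at room temperature.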

The target in assay [17] is Cellular tumor antigen p53 (Homo sapiens) (UniProt P04637). Nature of the assay: TOX21_p53_BLA_p4_ratio: Tox21 HCT-116 p53 Agonism Beta-lactamase Assay, Ratio, Phase 4 (AID 2283601). Summed up:
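Signal is the blue/green (460nm/530nm) ratio of cleaved versus uncleaved CCF4-AM substrate, read after 2 h substrate loading. Cells were HCT116 carrying the p53-responsive beta-lactamase reporter, dosed 16 h at 37C, 5% CO2; CellTiter-Glo measured in parallel.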

Assay [18] can be described thus: ATG_TGFb_CIS: Attagene CIS-FACTORIAL HepG2 Assay for human Transforming Growth Factor (TGF) (AID 2282967; active = hit-call score of the fitted dose curve at least 0.9, where 1 is the maximum; inactive = score below 0.9). The conditions noted are these: HepG2 Attagene CIS TGFb reporter, mRNA transcription; actives raise or lower the signal. Summed up:
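After a 24-hour incubation with compound, transfected HepG2 cells were lysed for RNA; reporter cDNA was amplified, fluorescently end-labeled and separated by CE. DMSO served as baseline for bidirectional fits.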

The nature of assay [19]: ATG_M_19_TRANS: Attagene TRANS-FACTORIAL HepG2 Assay for M19 Transcription Factor (Internal Marker) (AID 2282974). The following applies: HepG2 Attagene TRANS-FACTORIAL M19 internal marker reporter. A digest of the protocol:
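Measured here: internal-marker reporter transcript from HepG2 cells transfected with MRTUs, harvested at 24 h. cDNA PCR products were 6-FAM labelled by primer extension, cut with HpaI for 2 h at 37 C, and resolved by CE.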

In assay [20] the target is Hepatocyte nuclear factor 4-alpha (Homo sapiens) (UniProt P41235). Nature of the assay: ATG_HNF4a_TRANS: Attagene TRANS-FACTORIAL HepG2 Assay for human Hepatocyte Nuclear Factor 4 alpha (HNF4a) (AID 2282982). The conditions noted are these: HepG2 HNF4a transactivation reporter, mRNA readout. Summed up: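 Transfected HepG2 reporter cells are dosed for 24 h; reporter RNA is reverse-transcribed, amplified, fluorescently labelled and HpaI-digested before CE sizing. Positive-direction fit against DMSO.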
Sequence of Hepatocyte nuclear factor 4-alpha (Homo sapiens) (P41235 whole entry, looked up): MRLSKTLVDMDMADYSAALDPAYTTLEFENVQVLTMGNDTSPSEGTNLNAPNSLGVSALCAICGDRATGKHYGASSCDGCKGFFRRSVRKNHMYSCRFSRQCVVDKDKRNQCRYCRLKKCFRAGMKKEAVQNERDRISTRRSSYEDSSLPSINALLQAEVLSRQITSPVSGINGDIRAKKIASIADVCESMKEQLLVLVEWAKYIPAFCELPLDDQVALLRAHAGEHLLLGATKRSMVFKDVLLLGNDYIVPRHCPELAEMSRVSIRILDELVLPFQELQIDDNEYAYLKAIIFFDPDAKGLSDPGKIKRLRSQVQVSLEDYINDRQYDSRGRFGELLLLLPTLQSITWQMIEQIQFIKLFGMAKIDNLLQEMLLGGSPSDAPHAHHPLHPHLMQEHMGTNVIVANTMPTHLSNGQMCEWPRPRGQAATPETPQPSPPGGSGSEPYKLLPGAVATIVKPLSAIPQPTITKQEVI

Results filed as inconclusive are left out. The source made the active and inactive calls. The calls were made as follows, unless noted: active = hit-call score of the fitted dose curve at least 0.9, where 1 is the maximum; inconclusive = response in the unintended direction; inactive = score below 0.9.

Sequence of Cellular tumor antigen p53 (Homo sapiens) (P04637 whole entry, looked up): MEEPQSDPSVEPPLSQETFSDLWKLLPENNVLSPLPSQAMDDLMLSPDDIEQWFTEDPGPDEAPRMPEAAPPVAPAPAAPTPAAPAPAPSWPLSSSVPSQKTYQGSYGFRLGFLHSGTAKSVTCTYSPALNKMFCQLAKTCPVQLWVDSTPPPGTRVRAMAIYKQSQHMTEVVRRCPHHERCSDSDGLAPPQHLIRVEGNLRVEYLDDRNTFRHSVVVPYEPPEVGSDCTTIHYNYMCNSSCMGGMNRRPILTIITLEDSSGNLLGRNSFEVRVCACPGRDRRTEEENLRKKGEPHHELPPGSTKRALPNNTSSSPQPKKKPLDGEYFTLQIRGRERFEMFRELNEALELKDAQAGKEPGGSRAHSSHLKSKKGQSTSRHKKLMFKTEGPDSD
Sequence of Nuclear receptor subfamily 1 group I member 2 (Homo sapiens) (O75469 whole entry, looked up, the tested form may be a part): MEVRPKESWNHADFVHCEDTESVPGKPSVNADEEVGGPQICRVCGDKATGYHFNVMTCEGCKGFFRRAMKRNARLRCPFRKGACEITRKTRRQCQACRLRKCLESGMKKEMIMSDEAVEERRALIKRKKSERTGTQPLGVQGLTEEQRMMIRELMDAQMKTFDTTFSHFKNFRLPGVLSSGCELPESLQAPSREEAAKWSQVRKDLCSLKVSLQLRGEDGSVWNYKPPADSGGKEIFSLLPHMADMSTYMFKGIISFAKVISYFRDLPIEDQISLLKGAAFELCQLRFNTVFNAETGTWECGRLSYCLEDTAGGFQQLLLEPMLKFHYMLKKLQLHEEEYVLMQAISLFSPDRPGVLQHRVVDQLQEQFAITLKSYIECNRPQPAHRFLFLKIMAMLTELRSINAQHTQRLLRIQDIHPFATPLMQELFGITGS
Sequence of human Retinoid X Receptor beta (RXRb), RXRB (gene 6257) (P28702 whole entry, looked up, the tested form may be a part): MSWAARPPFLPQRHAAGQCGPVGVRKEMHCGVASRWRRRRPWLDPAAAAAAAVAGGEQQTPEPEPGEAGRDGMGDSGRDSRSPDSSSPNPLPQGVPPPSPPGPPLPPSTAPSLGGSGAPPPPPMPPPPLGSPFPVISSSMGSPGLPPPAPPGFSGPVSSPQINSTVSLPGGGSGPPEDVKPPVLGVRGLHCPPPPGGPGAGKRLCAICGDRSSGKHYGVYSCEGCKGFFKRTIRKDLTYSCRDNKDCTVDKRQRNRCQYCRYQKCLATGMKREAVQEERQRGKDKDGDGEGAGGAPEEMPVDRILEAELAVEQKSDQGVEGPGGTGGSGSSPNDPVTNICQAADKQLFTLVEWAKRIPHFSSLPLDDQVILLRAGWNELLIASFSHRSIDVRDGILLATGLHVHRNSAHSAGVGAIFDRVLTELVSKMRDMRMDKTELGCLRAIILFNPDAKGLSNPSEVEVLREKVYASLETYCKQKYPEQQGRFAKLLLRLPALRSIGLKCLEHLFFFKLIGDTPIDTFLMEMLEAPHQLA

As to `Cc1ccccc1CCl`, the molecule was classed as inactive in assay [1], in [2], in assay [3], in assay [4], in [5] and in assay [6]. Besides, the result in assay [7], in assay [8], in assay [9], in [10], in assay [11] and in [12] was inactive. The outcome in [13], in [14], in assay [15], in assay [16] and in [17] was inactive.
Turning to `O=C=Nc1ccccc1`, the result in assay [1], in assay [2], in assay [4], in assay [18], in assay [19] and in assay [20] was inactive. The call in assay [8], in [9] and in assay [11] was inactive.
`N#CCCCCC#N`: the call in assay [2], in [3], in assay [4], in assay [5], in [7] and in [8] was inactive. Further, the result in [11], in [13], in assay [14], in assay [15], in [16] and in assay [17] was inactive.
For the molecule `C#CC1(O)CCCCC1`, the molecule was classed as inactive in assay [1], in [2], in assay [4], in [6], in assay [18] and in assay [7]. Also, the call in assay [8], in assay [9], in [12], in assay [13], in [14] and in assay [15] was inactive. For the same molecule, the result in [17] was inactive.
For `CC(=O)C=Cc1ccccc1`, the molecule was called inactive in assay [1], in assay [3], in assay [5], in assay [6], in assay [18] and in [19]. The molecule was called inactive in [20], in assay [8], in [9], in assay [11] and in assay [12]. For the same molecule, the AC50 was 146 µM (active) in assay [2] and 35.9 µM (active) in assay [10].
For the molecule `Nc1c(Cl)c(Cl)c(Cl)c(Cl)c1Cl`, the outcome in [2], in assay [3], in assay [4], in assay [5], in assay [6] and in assay [7] was inactive. The outcome in assay [9] and in [11] was inactive. The figures for the half-maximal activity concentration (AC50) in assay [10] and in assay [12] were 13.3 µM (active) and 28.6 µM (active), respectively.
As to `CC1CCCC1.[C-]#[O+].[C-]#[O+].[C-]#[O+].[Mn]`, the molecule was called inactive in [1], in assay [2], in assay [3], in [5], in [6] and in assay [18]. The molecule was called inactive in [19], in [9], in assay [10], in assay [11], in assay [12] and in assay [13]. For the same molecule, the outcome in assay [14], in assay [15], in assay [16] and in [17] was inactive.
With `Oc1ccc(Cl)cc1`, the molecule was classed as inactive in assay [2], in [4], in assay [5], in assay [18], in assay [20] and in [7]. For the same molecule, the result in assay [8], in assay [9], in assay [11], in assay [13], in [14] and in assay [15] was inactive. Also, the molecule was called inactive in assay [16] and in assay [17].
On to `C[N+](C)(C)CC(=O)O`, for which the call in assay [1], in [2], in assay [4], in assay [5], in assay [6] and in [18] was inactive. The call in assay [19], in assay [20], in assay [8], in assay [9] and in [11] was inactive.
As to `CNC(=O)Oc1cc(C)c(SC)c(C)c1`, the outcome in assay [1], in assay [3], in assay [4], in [6], in assay [20] and in [7] was inactive. In addition, the result in [8] and in [11] was inactive. Moreover, the half-maximal activity concentration (AC50) in assay [2] was 100 µM (active); in assay [5], 36.4 µM (active); in assay [10], 13.3 µM (active); in assay [12] it was 30.2 µM (active).

In general, AC50 refers to the midpoint of the concentration-response curve, whichever way the signal moves.

These data come from PubChem BioAssay (EPA / NIEHS).
